Our source for the Potency values is PubChem BioAssay (NCATS).

Records with an inconclusive call do not appear. Entries that show only a call come without a potency. Activity calls are given as the source filed them. Calls follow the shape of the dose curve; as a rule, active = well fitted curve in the direction sought with a large enough effect; inconclusive = small, poorly fitted or top-dose-only effect, or another doubt; inactive = no such curve, though single readings can be large or run the other way.

The target of this assay is Metallo-beta-lactamase type 2 (Klebsiella pneumoniae) (UniProt C7C422). Kind of assay: qHTS to identify inhibitors of the New Delhi Metallo-beta-lactamase (NDM): assay validation screen against the NCATS LOPAC Collection (AID 1794843).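 Also: nitrocefin turnover by NDM-1 measured as 485 nm absorbance at plateau.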 To be noted: NDM-1 enzyme, nitrocefin hydrolysis, absorbance 485 nm; series mostly up to 38.4 µM. Summed up: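 NDM-1 at 2 nM final in 50 mM HEPES pH 7.0, 1 uM ZnSO4, 0.01% Tween20, preincubated with LOPAC compounds pinned in DMSO; 50 uM nitrocefin (stock) added. Hydrolysis read as absorbance at 485 nm in the plateau phase.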
Chain of Metallo-beta-lactamase type 2 (Klebsiella pneumoniae) (C7C422 whole entry, looked up): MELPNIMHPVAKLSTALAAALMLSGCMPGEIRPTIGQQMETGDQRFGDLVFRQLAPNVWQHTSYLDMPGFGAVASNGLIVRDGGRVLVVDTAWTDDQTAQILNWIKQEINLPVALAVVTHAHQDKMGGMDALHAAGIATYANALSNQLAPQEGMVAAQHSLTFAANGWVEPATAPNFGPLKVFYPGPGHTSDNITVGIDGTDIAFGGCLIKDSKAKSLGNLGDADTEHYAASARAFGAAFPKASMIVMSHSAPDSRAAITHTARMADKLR
As to `CN(C)S(=O)(=O)c1ccc2c(c1)/C(=C/c1cc3c([nH]1)CCCC3)C(=O)N2`, the Potency entry was “inactive”. As for `O=C(O)C1=CCNCC1`, the entry is “inactive”.

With `CN1C2CCC1CC(OC(c1ccccc1)c1ccccc1)C2` (stereo not drawn), the Potency entry was “inactive”. As for `CNc1cc(NS(=O)(=O)c2ccc(N)cc2)nc(NC)n1`, the entry is “inactive”; as for `CN1CCc2cc(Cl)c(O)cc2[C@@H](c2ccccc2)C1`, “inactive”; as for `N#Cc1cc([N+](=O)[O-])c2sc(C(N)=O)[n+]([O-])c2c1`, “inactive”. As for `N=S(=O)(O)Cc1noc2ccccc12`, the entry is “inactive”; as for `CC(=O)[C@H]1CCC2C3CC=C4C[C@@H](OS(=O)(=O)O)CC[C@]4(C)C3CC[C@@]21C` (stereo partly drawn), “inactive”. As for `c1ccc(C2CN3CCSC3=N2)cc1` (stereo not drawn), the entry is “inactive”; as for `O=c1[nH]c2ccccc2c2ccccc12`, “inactive”; as for `O=C1NC(=O)c2cc(Nc3ccccc3)c(Nc3ccccc3)cc21`, “inactive”. Turning to `CNC(=O)c1cc2c(cn1)[nH]c1ccccc12`, the Potency result was “inactive”. `CCCCCCCCCCCCCCCCCCOC[C@H](COP(=O)([O-])OCC[N+](C)(C)C)OC`: the Potency result is “inactive”.

As to `O=[N+]([O-])c1cccc2c(Br)[nH]nc12`, the Potency result is “inactive”. The value for `O=C(O)CCC(=O)N1CCCC1C(=O)O` (stereo not drawn) was “inactive”; that for `CC1=C(C(=O)O)N2C(=O)[C@@H](NC(=O)C(N)C3=CCC=CC3)[C@H]2SC1` (stereo partly drawn) was “inactive”; that for `NC(N)=NC(N)=Nc1ccccc1` was “inactive”.

With `CC(C)NCC(O)COc1ccc(CC(N)=O)cc1` (stereo not drawn), the Potency entry is “inactive”.

On to `Cc1nc(N=Nc2cc(S(=O)(=O)O)c3cc([N+](=O)[O-])cc(S(=O)(=O)O)c3c2)c(COP(=O)(O)O)c(C=O)c1O`, for which the Potency entry is “inactive”.

In the case of `COC1(C2=NCCN2)COc2ccccc2O1` (stereo not drawn), the Potency result was “inactive”. With `CN(C)CCCc1cc(C(=O)Nc2ccc(-c3ccncc3)cc2)ccc1O`, the Potency entry was “inactive”.

As to `CCCCCCC/C=C\CCCCCCCCC(=O)O`, the Potency result is “inactive”. The value for `Nc1ncnc2c1ncn2C1CCCO1` (stereo not drawn) was “inactive”; that for `CC(C)(C)NCC(O)COc1cccc2[nH]c(=O)[nH]c12` (stereo not drawn) was “inactive”; that for `OC[C@H]1O[C@@H](n2cnc3cncnc32)[C@H](O)[C@@H]1O` was “inactive”.

For the compound `CCCCCC[C@@H]([C@@H](C)O)n1cnc2c(N)ncnc21`, the Potency entry was “inactive”. As for `Cc1cc(Cn2cnc3c2C[C@@H](C(=O)O)N(C(=O)C(c2ccccc2)c2ccccc2)C3)ccc1N`, the entry is “inactive”; as for `CCCCCCCCCC[Si](C)(C)CCC(=O)NC(Cc1ccc(C)cc1)c1ccccc1` (stereo not drawn), “inactive”; as for `O=C(O)C1=CCCN(CCON=C(c2ccccc2)c2ccccc2)C1`, “inactive”. For `CCCCS(=N)(=O)CC[C@H](N)C(=O)O` (stereo partly drawn), the Potency entry was “inactive”. Turning to `CC(C)(C)c1cc(/C=C(\C#N)C(N)=S)cc(C(C)(C)C)c1O`, the Potency entry is “inactive”. As for `COC(=O)C(N)Cc1ccc(Cl)cc1` (stereo not drawn), the entry is “inactive”; as for `N=C(N)SCCN`, “inactive”; as for `COc1ccccc1N1CCN(CCCNc2c(C)c(=O)n(C)c(=O)n2C)CC1`, “inactive”. The value for `O=C(c1ccc2c(c1)OCCO2)N1CCCCC1` was “inactive”. `COc1ccc2c(c1)c(CC(=O)O)c(C)n2Cc1ccc(Cl)cc1`: the Potency result was “inactive”. The value for `Cc1cc2c(cc1Cl)N(C(=O)Nc1ccnc3ccccc13)CC2` was “inactive”; that for `Nc1ccc(-c2ccc3ccccc3n2)cc1` was “inactive”.
